Structures are written as SMILES. Active and inactive are the calls of the source. Rule for the calls: active = hit-call score of the fitted dose curve at least 0.9, where 1 is the maximum; inactive = score below 0.9.

The AC50 is the midpoint of the concentration-response curve, whichever way the signal moves.

The assay is described as follows: CCTE_Mundy_HCI_Cortical_Synap_Neur_Matur_NeuriteCount: CCTE's Synaptogenesis and Neurite Maturation Assay in rat cortical cells for Neurite Count, Mundy Lab (AID 2284222). How it is done:
CCTE_Mundy_HCI_Cortical_Synap&Neurite_Matur is a multiplexed, cell-based-readout assay that uses rat primary cortical cells with measurements taken at 288.33 hours after chemical dosing in a microplate: 96-well plate.CCTE_Mundy_HCI_Cortical_Synap_Neur_Matur_NeuriteCount is one of eight components of the CCTE_Mundy_HCI_Cortical_Synap&Neurite_Matur assay. It measures synaptogenesis and neurite maturation related to number of neurites using High Content Imaging of fluorescently labelled markers.[…] Using a type of morphology reporter, loss -of-signal activity can be used to understand developmental effects.
Cells are plated onto 96 well plates and allowed 2 hr for attachment to the substrate. At days in vitro (DIV) 5, Cytosine Arabinoside (AraC) is added to arrest glial cell growth. Chemicals are dosed and a media change is performed at DIV 7 of differentiation and is continued through DIV 12 when the experiment is terminated. Cells are fixed with […] and Hoechst Dye. Cells are stained using Millipore Mouse anti-MAP2MAB3418 (1:800) and Millipore Rabbit anti-Synaptophysinsc-1750 (1:250) primary antibodies and Alexa Fluor-488 goat anti-mouse and AlexaFluor-546 goat anti-rabbit secondary antibodies to label neuronal cell nuclei, synapses and neurites. A Cellomics ArrayScan VTi HCS Reader is used for automated image acquisition and analysis of neurite outgrowth.
For `CC(=O)N[C@@H](CC(=O)O)C(=O)O`, the molecule was classed as inactive.
`CC(CNC(=S)[S-])NC(=S)[S-].[Zn+2]` (centres undefined): the AC50 was 76.9 µM (active).
For the molecule `CCCCCC=C(C)C(CC)CCO` (centres undefined), the molecule was classed as inactive.
In the case of `CC(C)O`, the molecule was called inactive.
Regarding `BrC1CC(Br)CC(Br)CC(Br)CC(Br)CC(Br)C1` (centres undefined), the AC50 was 4.27 µM (active).
For `[O]=[V]([OH])([OH])[OH]`, the concentration at half-maximal activity (AC50) is 78.5 µM (active).
As to `C[C@@H]1CC[C@@H](C(C)(C)O)[C@H](O)C1`, the molecule was classed as inactive.
The same measure, in the same setting: the result for `C[C@@H]1CCO[C@H]2Cn3cc(C(=O)NCc4ccc(F)cc4F)c(=O)c(O)c3C(=O)N12` reads “inactive”; that for `CCc1ccccc1`, “inactive”; that for `Cc1[nH]n(C)c(=O)c1C(=O)c1ccc(C(F)(F)F)cc1S(C)(=O)=O`, “inactive”.
`F`: the molecule was classed as inactive.
`CC(C)c1nn(C(=O)NC(C)(C)C)c(=O)n1N`: the result was inactive.
For `O=C1CC2(CCCC2)CC(=O)N1CCCCN1CCN(c2ncccn2)CC1`, the call was inactive.
Regarding `CCCCCC(C)(CC)C(=O)NC` (centres undefined), the outcome was inactive.

For the origin of these results see PubChem BioAssay (EPA / NIEHS).
